Screens: PubChem BioAssay, several laboratories
AMPAR-TARP mod = modulators of AMPA receptor GluA2-stargazin complexes; O88602+P19491; HEK293 GluA2+stargazin, membrane potential dye (FDSS), glutamate EC50; hits were called plate by plate, in both directions; calls only at 30 µM; 3.5% of 40,000 active;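 active means any of four per-well response measures lying three or more SD from its plate-wide compound average, in either direction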
GIRK2 act = Activates human GIRK2-containing potassium channels. AID 1259324. activation (% efficacy), % for hits at 37.5 µM. P48051. 34,000 tested, under 10 active. HEK293 GIRK2/NPY4 cells, thallium flux fluorescence;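 active means primary screen hit, no activity in plain HEK293 cells, and in GIRK2-only cells above 5% efficacy rising with concentration; inactive means the rest, including fluorescent compounds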;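 further: efficacy is normalized control-subtracted fluorescence 15 s after thallium addition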
Target sequence (P48051 whole entry, looked up): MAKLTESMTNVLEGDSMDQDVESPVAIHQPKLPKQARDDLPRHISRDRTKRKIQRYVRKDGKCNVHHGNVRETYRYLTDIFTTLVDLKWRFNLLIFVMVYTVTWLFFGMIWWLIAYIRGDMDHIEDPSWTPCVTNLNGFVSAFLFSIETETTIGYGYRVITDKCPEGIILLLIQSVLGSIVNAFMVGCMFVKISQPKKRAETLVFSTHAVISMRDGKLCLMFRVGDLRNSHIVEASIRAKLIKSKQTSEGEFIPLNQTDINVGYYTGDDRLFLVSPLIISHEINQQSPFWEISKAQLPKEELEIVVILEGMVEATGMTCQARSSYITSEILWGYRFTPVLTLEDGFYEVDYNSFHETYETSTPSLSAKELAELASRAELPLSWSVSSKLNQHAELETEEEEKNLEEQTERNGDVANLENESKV
An asterisk follows results filed as active; i = inactive; . = not tested or not shown; + = active, no number. Shown is part of a subset that was picked to be rich in hits.

SMILES	AMPAR-TARP mod	GIRK2 act
COc1cccc2sc(NC(=O)c3cc(C)nn3C)nc12	+	i
O=C(NCC(c1ccc(F)cc1)N1CCOCC1)C1CCCCC1 (stereo not given)	+	.
COCCn1c(=O)c2c(nc3n(-c4ccccc4C)c(-c4ccccc4)cn23)n(C)c1=O	i	.
COc1ccc(Cl)cc1C(=O)Nc1cccc(N2CCCC2=O)c1	i	i
C/C(Cl)=C\Cn1c(NCc2ccco2)nc2c1c(=O)n(C)c(=O)n2C	i	.
COc1ccc(CC(=O)NCC(c2cccc3ccccc23)N2CCOCC2)cc1 (stereo not given)	i	i
Cc1noc(C2CN(S(=O)(=O)c3cccc(Cl)c3C)C2)n1	+	i
COc1ccccc1C1(C(=O)N2CCC(c3cccs3)CC2)CCOCC1	+	i
O=C(CSc1ccc(NC(=O)C2CC2)nn1)Nc1nccs1	i	i
O=C(/C=C/c1ccc2c(c1)OCO2)N1CCC(Cn2cnc3ccccc32)CC1	i	i
COC(=O)c1ccc(C(=O)Nc2sc3c(c2-c2nc4ccccc4s2)CCN(C(C)C)C3)cc1	i	.
CCCOC(=O)c1cc2cc(Br)cc(OC)c2oc1=O	+	i
CN(C)S(=O)(=O)N1CCN(c2ccc(Nc3ccncc3)nn2)CC1	i	i
Cc1ccc(S(=O)(=O)NC2CC(C)(C)NC(C)(C)C2)cc1	i	.
COc1ccc(N2C(=O)CN(CCc3ccccc3OC)C3CS(=O)(=O)CC32)cc1 (stereo not given)	i	i
O=c1ccc(-c2ccc(Cl)cc2)nn1Cc1ccccc1	i	i
O=C(Nc1ccc(OC(F)(F)F)cc1)N1CCN(c2ccc3nnc(C4CC4)n3n2)CC1	i	i
Cc1cn2c3c(=O)n(Cc4ccccc4F)c(=O)n(C)c3nc2n1CCCN(C)C	+	i
O=C(Nc1nnc(-c2ccc(Br)s2)o1)c1ccco1	i	i
CC(=O)N1CCc2ccc(NC(=O)C3CC3)cc21	i	i
CC(C)n1ccc(C(=O)N(Cc2ccccn2)c2nc3c(Cl)cccc3s2)n1	+	i
Cc1cc(NC(=O)C(=O)NCC2CCN(C(C)C)CC2)c2ccccc2n1	+	i
COc1cn(CC(=O)Nc2ccc(C(N)=O)cc2)c(CSc2nnnn2C)cc1=O	i	i
O=C(NCC(c1cccs1)N1CCOCC1)C1CCCCC1 (stereo not given)	+	i
COc1ccc(S(=O)(=O)Nc2ccc3c(c2)N(C(=O)c2ccccc2)CCC3)cc1Cl	i	.
SMILES	AMPAR-TARP mod	GIRK2 act
CCOc1ccc(C(=O)Nc2cccc(-c3cnc4n3CCC4)c2)cc1	+	i
CC(C)(C)CC(=O)N1CCN(Cc2nnnn2-c2ccc(F)c(F)c2)CC1	i	i
O=C(Nc1ccc(C(F)(F)F)cc1)c1ccc(=O)n(Cc2c(F)cccc2Cl)c1	i	i
CC(C)N1CCc2c(sc(NC(=O)c3ccco3)c2-c2nc3ccccc3s2)C1	+	.
CCC(=O)Nc1sc2c(c1-c1nc3ccccc3s1)CCN(C(C)C)C2	i	.
COc1ccc(S(=O)(=O)NCC(C)(O)C2CC2)cc1Cl (stereo not given)	i	i
CC(=O)CC1(O)C(=O)N(CCCOc2ccccc2C)c2ccccc21 (stereo not given)	i	i
CN1CCN(n2c3c(c(SCC(=O)NCCc4ccccc4)nc2=O)CCCC3)CC1	i	i
Cc1cc(C)c(S(=O)(=O)NCCNc2ccc(Nc3cccc(C)n3)nn2)c(C)c1	.	i
CCCn1c(C2CC(=O)N(c3ccc(C)c(Cl)c3)C2)nc2ccccc21 (stereo not given)	i	.
C=CCN1CC(c2nc3ccccc3n2Cc2ccc(C)cc2)CC1=O (stereo not given)	i	.
CCCCN(C)C(=O)Cn1c(C2CC(=O)N(c3ccc(OC)cc3)C2)nc2ccccc21 (stereo not given)	i	i
CC(C)(C)OC(=O)COc1ccc2c(=O)c(-c3ccc(Cl)cc3)coc2c1	i	.
O=C(c1ccc(OC(F)(F)F)cc1)N1CCN(C(=O)c2cnn3ccccc23)CC1	i	i
Cn1c(=O)c2cc(C(=O)NCCCN3CCOCC3)sc2n(C)c1=O	+	i
COC(=O)CSc1nc(-c2ccc(F)cc2)cc(C(F)(F)F)n1	+	.
Cc1ccc(-c2ccc(=O)n(CCCNS(=O)(=O)c3c(C)cc(C)cc3C)n2)cc1	+	i
CCC(C)NC(=O)C(=O)NCc1ccccc1 (stereo not given)	i	.
O=C(NCc1cccs1)C(=O)Nc1ccc(OC(F)(F)F)cc1	i	i
COc1cc(C(=O)Oc2ccc3c(c2)O/C(=C\c2cccs2)C3=O)cc(OC)c1OC	i	.
O=S(=O)(Nc1cc(Cl)ccc1O)c1cc(Cl)ccc1Cl	+	i
COC(=O)c1ccccc1NC(=O)c1nnn(-c2ccccc2)c1-c1ccco1	i	i
O=C(NCCn1ncc2c(N3CCCC3)ncnc21)c1ccc(=O)oc1	+	.
COc1ccccc1C(=O)NCC1CCN(C(=O)Nc2ccc(F)cc2)CC1	i	i
O=C(NCCn1ncc2c(N3CCCCC3)ncnc21)C1CCCC1	i	i
SMILES	AMPAR-TARP mod	GIRK2 act
O=C(Nc1ccc(OC(F)(F)F)cc1)c1ccc(S(=O)(=O)NC2CC2)o1	i	i
CC(C)CNC(=O)C(=O)NN1CCN(C)CC1	.	i
COc1cc(/C=C/c2ccc3cccc(O)c3n2)cc(Br)c1O	+	.
COc1ccccc1CCNC(=O)C1CN(C(=O)c2cccs2)C1	i	i
COc1ccc(-c2ccc(N3CCC(C(=O)NCCc4c[nH]c5ccccc45)CC3)nn2)cc1	+	i
O=C(Cc1ccc([N+](=O)[O-])cc1)N/N=C\c1ccco1	.	i
CCOC(=O)C1=C(C)N=c2s/c(=C/c3cnn(C)c3)c(=O)n2C1c1ccccc1 (stereo not given)	i	i
O=C(Nc1ccc(Br)cc1)c1ccc(=O)n(Cc2cccc([N+](=O)[O-])c2)c1	+	i
CC(C)c1cccc2sc(N(Cc3ccccc3)C(=O)c3ccnn3C)nc12	.	i
CC1=C(C(=O)Nc2cccc(C(F)(F)F)c2)C(c2ccc(F)cc2)C2=C(CCCC2=O)N1 (stereo not given)	i	.
O=C(Nc1ccc(F)c(F)c1)c1n[nH]c2ccccc12	+	.
Cn1c(=O)[nH]c(=O)c2c1nc(N1CCN(CC(N)=O)CC1)n2Cc1ccccc1	+	.
COCC(=O)NCCn1nc(-c2cccnc2)ccc1=O	i	i
Cn1nc(-c2cccc(NC(=O)c3cccnc3)c2)ccc1=O	+	i
CCCn1c(-c2ccc(C)cc2)nc2c(c(=O)c3ccccc3n2C)c1=O	i	.
CCOc1cccc2sc(NC(=O)c3ccnn3C)nc12	i	.
COc1cccc(CNS(=O)(=O)CCCOc2ccc3c(c2)OCO3)c1	i	i
Fc1cccc(Nc2nc(N3CCCCC3)c3[nH]cnc3n2)c1	i	i
O=C(NCc1ccco1)c1sccc1S(=O)(=O)N1CCN(c2ccccc2F)CC1	.	i
O=C(OCN1C(=O)c2ccccc2C1=O)C1CCCCC1	i	.
